Test results reported in PubChem BioAssay (NCI).
The panel holds about 83,000 compounds, 20% with a hit somewhere; the sample as a whole holds those more often.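 Interpretation: 100, growth as untreated; towards 0, rising growth inhibition; 0, no net growth; 0 to -100, cell death. Compounds scoring below 10 were considered active.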 Values without a mark were called inactive. Calls of active or inactive are those of the source.

system: BT-549 breast; assay: NCI-60 one-dose screen, 48 h (100 = growth as untreated, 0 = no growth, -100 = all killed); details: 10 µM unless noted

| Compound | growth |
| --- | --- |
| N#CC1C(=O)NC(c2ccccc2[N+](=O)[O-])c2sc3c(F)cccc3c21 (stereo not drawn) | 89.2% |
| Brc1ccc(-c2nnc3c4[nH]ccc4ncn23)cc1 | 94.3% |
| CCCCCCCCCCCCNC(=S)N/N=C/c1ccccc1O | 108% |
| CC1(C)CC[C@]2(C(=O)O)CC[C@]3(C)[C@H](CC[C@@H]4[C@@]5(C)CCC(=O)C(C)(C)[C@@H]5CC[C@]43C)[C@H]2[C@H]1OC(=O)C(F)(F)F | -70% [100 µM] (active) |
| C#CCNC(=O)CC[C@@H](C)[C@H]1CC[C@H]2[C@@H]3CC[C@@H]4CC(=O)CC[C@]4(C)[C@H]3CC[C@]12C | -60% [100 µM] (active) |
| C=C(C)[C@@H]1CC[C@]2(C)[C@H](CC[C@@H]3[C@@H]([C@@](C)(O)CCC=C(C)C)CC[C@]32C)[C@@]1(C)CCC(=O)O | -22% [100 µM] (active) |
| CCOC(=O)COc1ccc2c(c1)O/C(=C\c1ccc(O)cc1)C2=O | 101% |
| O=c1c2c3c(sc2n2cnnc2n1Cc1ccccc1)CCCC3 | 95.7% |
| CC(C)CSc1ncnc2nc[nH]c12 | 104% |
| O=C(Oc1ccc(Cl)cc1[N+](=O)[O-])Oc1ccc(Cl)cc1[N+](=O)[O-] | 119% |
| CCOC(=O)c1nn(C2CCCCO2)c2ccc(NC(=O)CSc3nc4ccccc4c(=O)[nH]3)cc12 (stereo not drawn) | 89.6% |
| COc1ncc(-c2ccc3nccc(C#CCCCCC(=O)O)c3c2)cc1NS(=O)(=O)c1ccc(F)cc1F | 4.54% (active) |
| CCN(CC)CCS(=O)(=O)CCNc1ccnc2cc(Cl)ccc12 | -0.495% (active) |
| Cc1cc(N2CCCCCC2)nc(N2CCN(CC(=O)Nc3ccc4c(ccn4Cc4ccccc4)c3)CC2)n1 | 59% |
| COc1cc(-c2cc(-c3ccc(Nc4ncnc5cc(Cl)ccc45)cc3)nc(N3CCCCC3)n2)cc(OC)c1OC | 84% |
| O=C(Nc1cccc2cccnc12)c1cc(C(=O)c2ccc(Cl)cc2)n2ccc(-c3ccncc3)cc12 | 93.9% |
| O=C1/C(=C/c2cccc(OCc3ccccc3)c2)Oc2cc(OCCN3CCCCC3)ccc21 | 75.6% |
| COc1cc2c(c(OC)c1OC)-c1ccc(NNC(N)=S)c(=O)cc1[C@@H](NC(C)=O)CC2 | -5.6% (active) |
| CCOC(=O)c1nn(C2CCCCO2)c2ccc(NC(=O)CN3CCOCC3)cc12 (stereo not drawn) | 101% |
| O=S(=O)(NCc1ccccc1)c1ncnc2nc[nH]c12 | 93.7% |
| COc1ccccc1S(=O)Nc1ccccc1 (stereo not drawn) | 108% |
| CC(=O)n1cc(C=O)c2ccccc21 | 96.5% |
| CC(C)=CCC[C@](C)(O)[C@H]1CC[C@]2(C)[C@@H]1CC[C@@H]1[C@@]3(C)CC[C@H](OC(=O)CCC(=O)O)C(C)(C)[C@@H]3CC[C@]12C | 25.5% [100 µM] |
| COc1ccc(C2NC(=O)C(C#N)c3c2sc2c(F)cccc32)cc1 (stereo not drawn) | 56.4% |
| Cc1ccc(NC(=O)N[C@@H](Cc2cc(F)cc(F)c2)C(=O)N[C@@H]2C(=O)N3CCC[C@H]3C(=O)N3CCCC[C@H]3C(=O)N[C@@H](C)C(=O)N3C[C@H](C)C[C@H]3C(=O)O[C@H]2C)cc1 | 19.6% |
| O=C1Nc2ccccc2/C1=C/C(=O)c1ccc(N2CCOCC2)cc1 | 97% |
| COc1ccc2nc3c(cc2c1)C(=O)CC(C(F)(F)F)C3 (stereo not drawn) | 61% |
| CNC(=O)c1cc(Oc2ccc3nc(NC(=O)c4ccc5ncccc5c4)sc3c2)ccn1 | 82.4% |
| N#Cc1c(Cl)nc(SCC2CO2)nc1-c1ccccc1 (stereo not drawn) | 81.4% |
| CCCCCCCCCN(CCCCCCCCC)C(C)C(=O)c1ccc2cc(Br)c3ccccc3c2c1 (stereo not drawn) | 101% |

system: MDA-MB-435 melanoma; assay: as above; details: 10 µM unless noted

| Compound | growth |
| --- | --- |
| O=[N+]([O-])c1cc([N+](=O)[O-])c(C(F)(F)F)cc1NN=C(c1ccc(O)cc1)c1ccc(O)cc1 | 99.1% |
| O=C(COc1cccc(/C=C2\Oc3ccccc3C2=O)c1)c1ccc([N+](=O)[O-])cc1 | 116% |
| COc1cc(NCc2cn(-c3ccc(C(=O)O)cc3)nc2-c2ccc(C(=O)O)cc2)cc(OC)c1OC | 102% |
| COc1ncc(-c2ccc3nccc(C#CCCCCC(=O)NO)c3c2)cc1NS(=O)(=O)c1ccc(F)cc1F | -7.72% (active) |
| O=C(O)CSCc1nnc2n(Cc3ccccc3)c(=O)c3c4c(sc3n12)CCCC4 | 112% |
| C[C@]12CCc3nc(Nc4ccccc4)sc3C1=CC[C@@H]1[C@@H]2CC[C@]2(C)/C(=N/NC(N)=S)CC[C@@H]12 | 30.8% |
| C=C(C)C1CCC2(C(=O)O)CCC3(C)C(CCC4C5(C)CCC(OC(=O)NCc6ccccc6)C(C)(C)C5CCC43C)C12 (stereo not drawn) | 58.7% |
| CC(C)=CCC[C@](C)(O)[C@H]1CC[C@]2(C)[C@@H]1CC[C@@H]1[C@@]3(C)CC/C(=N/O)C(C)(C)[C@@H]3CC[C@]12C | 5.38% [100 µM] (active) |
| N#CC1C(=O)NC(c2ccccc2[N+](=O)[O-])c2sc3c(F)cccc3c21 (stereo not drawn) | 102% |
| Brc1ccc(-c2nnc3c4[nH]ccc4ncn23)cc1 | 97.8% |
| CCCCCCCCCCCCNC(=S)N/N=C/c1ccccc1O | 80.5% |
| CC1(C)CC[C@]2(C(=O)O)CC[C@]3(C)[C@H](CC[C@@H]4[C@@]5(C)CCC(=O)C(C)(C)[C@@H]5CC[C@]43C)[C@H]2[C@H]1OC(=O)C(F)(F)F | -69.3% [100 µM] (active) |
| C#CCNC(=O)CC[C@@H](C)[C@H]1CC[C@H]2[C@@H]3CC[C@@H]4CC(=O)CC[C@]4(C)[C@H]3CC[C@]12C | -39.7% [100 µM] (active) |
| C=C(C)[C@@H]1CC[C@]2(C)[C@H](CC[C@@H]3[C@@H]([C@@](C)(O)CCC=C(C)C)CC[C@]32C)[C@@]1(C)CCC(=O)O | -36.7% [100 µM] (active) |
| CCOC(=O)COc1ccc2c(c1)O/C(=C\c1ccc(O)cc1)C2=O | 102% |
| O=c1c2c3c(sc2n2cnnc2n1Cc1ccccc1)CCCC3 | 113% |
| CC(C)CSc1ncnc2nc[nH]c12 | 104% |
| O=C(Oc1ccc(Cl)cc1[N+](=O)[O-])Oc1ccc(Cl)cc1[N+](=O)[O-] | 120% |
| CCOC(=O)c1nn(C2CCCCO2)c2ccc(NC(=O)CSc3nc4ccccc4c(=O)[nH]3)cc12 (stereo not drawn) | 107% |

| Compound | growth |
| --- | --- |
| COc1ncc(-c2ccc3nccc(C#CCCCCC(=O)O)c3c2)cc1NS(=O)(=O)c1ccc(F)cc1F | 29.5% |
| CCN(CC)CCS(=O)(=O)CCNc1ccnc2cc(Cl)ccc12 | 3.99% (active) |
| Cc1cc(N2CCCCCC2)nc(N2CCN(CC(=O)Nc3ccc4c(ccn4Cc4ccccc4)c3)CC2)n1 | 67.7% |
| COc1cc(-c2cc(-c3ccc(Nc4ncnc5cc(Cl)ccc45)cc3)nc(N3CCCCC3)n2)cc(OC)c1OC | 106% |
| O=C(Nc1cccc2cccnc12)c1cc(C(=O)c2ccc(Cl)cc2)n2ccc(-c3ccncc3)cc12 | 97.6% |
| O=C1/C(=C/c2cccc(OCc3ccccc3)c2)Oc2cc(OCCN3CCCCC3)ccc21 | 85.4% |
| COc1cc2c(c(OC)c1OC)-c1ccc(NNC(N)=S)c(=O)cc1[C@@H](NC(C)=O)CC2 | -12.2% (active) |
| CCOC(=O)c1nn(C2CCCCO2)c2ccc(NC(=O)CN3CCOCC3)cc12 (stereo not drawn) | 106% |
| O=S(=O)(NCc1ccccc1)c1ncnc2nc[nH]c12 | 110% |
| COc1ccccc1S(=O)Nc1ccccc1 (stereo not drawn) | 97.6% |
| CC(=O)n1cc(C=O)c2ccccc21 | 109% |
| CC(C)=CCC[C@](C)(O)[C@H]1CC[C@]2(C)[C@@H]1CC[C@@H]1[C@@]3(C)CC[C@H](OC(=O)CCC(=O)O)C(C)(C)[C@@H]3CC[C@]12C | 6.66% [100 µM] (active) |
| COc1ccc(C2NC(=O)C(C#N)c3c2sc2c(F)cccc32)cc1 (stereo not drawn) | -9.11% (active) |
| Cc1ccc(NC(=O)N[C@@H](Cc2cc(F)cc(F)c2)C(=O)N[C@@H]2C(=O)N3CCC[C@H]3C(=O)N3CCCC[C@H]3C(=O)N[C@@H](C)C(=O)N3C[C@H](C)C[C@H]3C(=O)O[C@H]2C)cc1 | 18.5% |
| O=C1Nc2ccccc2/C1=C/C(=O)c1ccc(N2CCOCC2)cc1 | 96% |
| COc1ccc2nc3c(cc2c1)C(=O)CC(C(F)(F)F)C3 (stereo not drawn) | -47.7% (active) |
| CNC(=O)c1cc(Oc2ccc3nc(NC(=O)c4ccc5ncccc5c4)sc3c2)ccn1 | 91.6% |
| N#Cc1c(Cl)nc(SCC2CO2)nc1-c1ccccc1 (stereo not drawn) | 110% |
| CCCCCCCCCN(CCCCCCCCC)C(C)C(=O)c1ccc2cc(Br)c3ccccc3c2c1 (stereo not drawn) | 76.5% |
